The source of these data is PubChem BioAssay (NCATS).

Inconclusive results are not listed. Active and inactive are the calls of the source. Calls follow the shape of the dose curve; as a rule, active = well fitted inhibition curve with a large enough effect; inconclusive = small, poorly fitted or top-dose-only effect; inactive = flat fitted curve, though single readings scatter.
% is scaled to controls: 0 for no effect and ±100 for the full control effect.

Calcium and integrin-binding protein 1 (Homo sapiens), sequence (Q99828 whole entry, looked up): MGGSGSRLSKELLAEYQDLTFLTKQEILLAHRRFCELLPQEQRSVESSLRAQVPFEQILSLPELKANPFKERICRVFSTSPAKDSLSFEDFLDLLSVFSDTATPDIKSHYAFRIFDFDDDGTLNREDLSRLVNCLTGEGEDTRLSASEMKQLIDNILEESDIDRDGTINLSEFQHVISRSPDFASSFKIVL

This test concerns the target Calcium and integrin-binding protein 1 (Homo sapiens) (UniProt Q99828). As to the kind of experiment: Primary qHTS for Identification of Calcium Integrin Binding Protein 1 (CIB1) Competitor (AID 1508620). Also: top concentration of the series differs between compounds. The following applies: CIB1-GST / FITC-alphaIIb peptide fluorescence polarization; series mostly up to 114 µM; activity change, negative = inhibition: at the top concentration. In a few lines:
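Fluorescence polarization competition: GST-tagged CIB1 (1 uM final) preincubated with compound 15 min at room temperature, then FITC-labelled alphaIIb peptide (100 nM final) added. After 15 min at room temperature, polarization read at Ex 480/Em 540.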
(In qHTS, concentration-response curves come from the screen itself.)
In the case of `COc1ccc(C2Nc3ccccc3C(=O)N2Cc2ccco2)cc1COc1c(C(C)C)cccc1C(C)C` (stereo unspecified), the “activity change, negative = inhibition” value is 0.0739% (inactive).
With `O=C(Nc1ccc(Cl)c([N+](=O)[O-])c1)Nc1nnc(C2CCCCC2)s1`, the “activity change, negative = inhibition” value was -0.73% (inactive).
For the compound `Fc1cc(Nc2nc(-c3ccncc3)nc3ccccc23)ccc1-c1ccncc1`, the “activity change, negative = inhibition” value was 23.5% (inactive).
In the case of `CC(C)(C)c1ccc(C(=O)NCC(=O)OC(C(=O)Nc2cc(C(F)(F)F)ccc2Cl)c2ccccc2)cc1` (stereo unspecified) it was -3.75% (inactive); in that of `O=S1(=O)N=C(Oc2cccc(C(F)(F)F)c2)c2ccccc21`, -0.689% (inactive).
Then `O=C(c1ccc2c(c1)ncn2-c1ccccc1)N1CCCCC1`, with 2.05% (inactive).
`Cc1ccccc1-c1csc2ncnc(Sc3nnnn3C)c12`: the “activity change, negative = inhibition” value is 2.94% (inactive).
In the case of `O=C(O)CCCCCNC(=O)CSc1nnc(-c2ccc([S+](=O)([O-])N3CCCC3)cc2)n1-c1ccccc1` it was -7.32% (inactive); in that of `O=C(NCCCc1cnc[nH]1)NCCCN(Cc1ccc(Cl)c(Cl)c1)c1ccc(Br)cn1`, 13% (inactive); in that of `O=S(=O)(Nc1cccc2cccnc12)c1ccc(Br)s1`, -13.8% (inactive).
In the case of `O=C(N/C=C/c1ccccc1)c1cccc([S+](=O)([O-])Nc2ccccc2F)c1` it was 4.59% (inactive); in that of `CC(=O)Nc1ccc(OCc2cccc(C3Nc4ccccc4C(=O)N3Cc3ccco3)c2)cc1` (stereo unspecified), -12.4% (inactive); in that of `O=C1CCCC2=C1C(c1[nH]ncc1Cl)N=C(c1nc3ccccc3o1)N2` (stereo unspecified), -11.5% (inactive).
On to `O=C(Nc1ccc(-c2nc3ccccc3[nH]2)cc1)c1ccc2c(c1)OCCO2`, for which the “activity change, negative = inhibition” value was 5.01% (inactive).
Then `CC(=O)c1ccc(N2CCN(S(=O)(=O)c3ccc4c(c3)CC(=O)N4)CC2)cc1`, with 9.77% [at 228 µM] (inactive); and `CCNc1cccc(S(=O)(=O)N2CCCN(S(=O)(=O)c3ccc4c(c3)OCCO4)CC2)c1`, with -1.14% (inactive).
